{
  "source": "PubChem BioAssay (EPA / NIEHS)",
  "note": "The source made the active and inactive calls. The calls were made as follows: active = hit-call score of the fitted dose curve at least 0.9, where 1 is the maximum; inactive = score below 0.9.",
  "data": [
    {"read-out": "Macrophage colony-stimulating factor (MCSF), CSF1 (gene 1435)", "test": "BSK_LPS_MCSF: BioMAP Diversity Plus: LPS Assay for Macrophage colony-stimulating factor (MCSF) Biomarker Activity (AID 2283083)", "conditions": "primary human HUVEC with PBMC; actives raise or lower the signal", "description": "BSK_LPS is a cell-based, multiplexed-readout assay that uses umbilical vein endothelium and peripheral blood mononuclear cells, a human vascular primary cell co-culture, with measurements taken at 24 hours after chemical dosing in a 96-well plate.BSK_LPS_MCSF is an assay component measured in the BSK_LPS assay. It measures M-CSF antibody related to regulation of gene expression using ELISA technology.Data from the assay component BSK_LPS_MCSF was analyzed into 1 assay endpoint. This assay endpoint, BSK_LPS_MCSF, was analyzed with bidirectional fitting relative to DMSO as the negative control and baseline of activity. Using a type of binding reporter, gain or loss-of-signal activity can be used to understand changes in the signaling as they relate to the gene CSF1. Furthermore, this assay endpoint can be referred to as a primary readout, because this assay has produced multiple assay endpoints where this one serves a signaling function. To generalize the intended target to other relatable targets, this assay endpoint is annotated to the cytokine intended target family, where the subfamily is colony stimulating factor.\nThe levels of cell surface (or secreted, indicated by the prefix \"s\") biomarker endpoints were measured by ELISA. Overt cytotoxicity to cells in confluent adherent cultures (all systems other than the BT system) was assessed by measuring total protein levels using sulforhodamine B (SRB) staining in parallel cultures at the time of biomarker measurements, indicated as SRB endpoints. For proliferation assays for adherent cell types, individual cell types are cultured at sub-confluence and relative cell numbers quantified by SRB staining at time points optimized for each system (48 h: 3C and CASM3C systems; 72 h: BT and HDF3CGF systems; 96 h: SAg system). SRB was performed by staining cells with 0.1% SRB after fixation with 10% TCA and reading wells at 560 nm.Viability and proliferation of PBMC (T cells) was quantified by Alamar Blue reduction for the SAg and BT systems. For PBMC viability (referred to as PBMC Cytotoxicity within the assay endpoint names), cells were plated (75,000/well in a 96-well plate) and then chemical samples added for 1 h before addition of activators, SEB and TSST-1 (20 ng/mL final concentration each). Cells were incubated for 90 h. Then, Alamar Blue (20 uL/well) (Invitrogen, Cat DAL1100) was added for 6 h, and the plates were read with a fluorescence microplate reader at 546/580 nm (excitation/emission). For PBMC proliferation, cells were plated and activated as above but incubated for only 16 h prior to addition of Alamar Blue. Plates were read after 6 h.", "values": [
      {"smiles": "O=C(O)Cn1c(=O)n(Cc2ccc(Br)cc2F)c(=O)c2ccc(Cl)cc21", "outcome": "inactive"},
      {"smiles": "CC(C)(C)c1cc(/C=C2\\SC(N)=NC2=O)cc(C(C)(C)C)c1O", "AC50": "16 µM (active)"},
      {"smiles": "CO[C@H]1/C=C/O[C@@]2(C)Oc3c(C)c(O)c4c(O)c(c(/C=N/N5CCN(C)CC5)c(O)c4c3C2=O)NC(=O)/C(C)=C\\C=C\\[C@H](C)[C@H](O)[C@@H](C)[C@@H](O)[C@@H](C)[C@H](OC(C)=O)[C@@H]1C", "outcome": "inactive"},
      {"smiles": "O=C1O[C@H]([C@@H](O)CO)C(O)=C1O", "outcome": "inactive"},
      {"smiles": "CCCCCc1ccc(N)cc1", "outcome": "inactive"},
      {"smiles": "COc1cc(C(=O)NC2CCN(C)CC2)ccc1Nc1ncc2c(n1)N(C1CCCC1)CC(F)(F)C(=O)N2C", "AC50": "14 µM (active)"},
      {"smiles": "CC(C)(C)c1csc(-c2cc3cc(OCc4ccccc4CC(=O)O)ccc3o2)n1", "AC50": "27.2 µM (active)"},
      {"smiles": "CCCCCCCCN(C)CCCCCCCC", "outcome": "inactive"},
      {"smiles": "CCCCCCCCCC(=O)O", "outcome": "inactive"},
      {"smiles": "CCOC(=O)O[C@H](C)OC(=O)c1ccc2c(c1)cc(C(=O)NC1CCN(C(C)C)CC1)n2Cc1cc(-c2ccc(Cl)s2)on1", "AC50": "6.43 µM (active)"},
      {"smiles": "CN(C)c1ccc(C(=C2C=CC(=[N+](C)C)C=C2)c2ccc(N(C)C)cc2)cc1", "AC50": "0.476 µM (active)"},
      {"smiles": "CCCCCCCCCCCC[N+](C)(C)C", "AC50": "26 µM (active)"},
      {"smiles": "Oc1ccc2ccccc2c1", "outcome": "inactive"},
      {"smiles": "CCCCCCCCOc1ccc(C(=O)c2ccccc2)c(O)c1", "outcome": "inactive"},
      {"smiles": "c1ccc2n[nH]nc2c1", "outcome": "inactive"},
      {"smiles": "NC(=O)c1nc(-c2cccc(-c3cc(F)ccc3OCC(F)(F)C(F)(F)F)c2)n[nH]1", "AC50": "29.4 µM (active)"},
      {"smiles": "COCC(C)OCC(C)OCC(C)O", "note": "(stereo not given)", "outcome": "inactive"},
      {"smiles": "CC(C)(O)c1ccc(CNC(=O)c2cccnc2Oc2ccc3nonc3c2)cc1", "outcome": "inactive"},
      {"smiles": "c1ccc(C[n+]2cccc3ccccc32)cc1", "outcome": "inactive"},
      {"smiles": "CCCCCCCCCCCO", "outcome": "inactive"},
      {"smiles": "CCN(CC)C(=O)c1cc(S(=O)(=O)Cc2ccccc2)c(N2CCC(c3ccccc3)CC2)cc1N(CC)CCN(C)C", "AC50": "11.8 µM (active)"},
      {"smiles": "O=c1c(-c2ccc(O)cc2)coc2cc(O)cc(O)c12", "AC50": "14.8 µM (active)"},
      {"smiles": "O=C=NCCCCCCN=C=O", "outcome": "inactive"},
      {"smiles": "OC12N=C(c3ccccc3)SC1Cc1cc(Cl)ccc12", "note": "(stereo not given)", "outcome": "inactive"},
      {"smiles": "Cc1ccc2oc(CN(Cc3ccccc3)C(=O)Nc3c(F)cc(F)cc3F)c(-c3ccc(Cl)cc3)c2c1", "outcome": "inactive"},
      {"smiles": "CCCCCCCCOC(=O)c1cc(O)c(O)c(O)c1", "AC50": "31.9 µM (active)"},
      {"smiles": "CCCCOC(=O)CC(CC(=O)OCCCC)(OC(C)=O)C(=O)OCCCC", "outcome": "inactive"},
      {"smiles": "CCCC(=O)OCCC(C)C", "outcome": "inactive"},
      {"smiles": "C[C@]12CC[C@@H]3c4ccc(O)cc4CC[C@H]3[C@@H]1CCC2=O", "outcome": "inactive"},
      {"smiles": "CCCCCCCCCCCCO", "AC50": "32.2 µM (active)"},
      {"smiles": "Cc1ncc(CO)c(CO)c1O", "outcome": "inactive"},
      {"smiles": "O=C(O)Cc1cc(I)c(Oc2ccc(O)c(I)c2)c(I)c1", "outcome": "inactive"},
      {"smiles": "OCCO", "outcome": "inactive"},
      {"smiles": "Cc1cc2c(cc1C(F)(F)F)N(C(=O)Nc1ccc(Oc3cccnc3C)nc1)CC2", "AC50": "26.8 µM (active)"},
      {"smiles": "O=c1ccc2ccccc2o1", "outcome": "inactive"},
      {"smiles": "O=C(OCCCCCCOC(=O)c1ccccc1)c1ccccc1", "outcome": "inactive"},
      {"smiles": "NCc1cccc(C2CCN(C(=O)c3ccc(C#Cc4ccccc4F)o3)CC2)c1", "AC50": "26 µM (active)"},
      {"smiles": "Cc1occc1C(=O)Nc1ccc(C(=O)N2CCC(F)(F)/C(=C\\C(=O)N3CCC(N4CCCCC4)CC3)c3ccccc32)cc1", "outcome": "inactive"},
      {"smiles": "Cc1cccc2ccccc12", "outcome": "inactive"},
      {"smiles": "CCN(Cc1cccnc1)C(=O)c1cccc(Cl)c1[C@]1(C)C(=O)N(Cc2ccc(OC)cc2OC)c2ccc(Cl)cc21", "AC50": "6.54 µM (active)"}
    ]}
  ]
}
